Test results published in PubChem BioAssay (Tox21).
Several values for one entry are separate records, joined by “and”; a condition that tells them apart may be missing. Equal entries are not always repeated. Records with an inconclusive call do not appear. Activity calls are given as the source filed them. The call rests on the fitted dose curve; in most records, active means well fitted curve in the direction sought with a large enough effect in the repeat runs; inconclusive means weak or mixed curves; inactive means no such curve, though single readings can be large; an effect the other way counts as inactive or inconclusive.

How the values were obtained:
[1] = A CellTox Green Cytotoxicity Assay to monitor cytotoxicity in HepG2 cells - 0 hour (AID 1224882); settings: CellTox Green fluorescence; series mostly up to 76.8 µM; further: nearly all actives have a fitted effect of over 35% in size; further: potency means the concentration at half of the fitted maximal effect
Outline: (§1)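 Nonlytic assay: viable cells exclude the dye, so fluorescence scales with cell death. HepG2 at 600 cells/well, compounds added after 5 h, signal read across 40 h.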

[2] = A CellTox Green Cytotoxicity Assay to monitor cytotoxicity in HepG2 cells - 32 hour (AID 1224883); settings: CellTox Green fluorescence; series mostly up to 76.8 µM; further: nearly all actives have a fitted effect of over 50% in size; further: potency means the concentration at half of the fitted maximal effect
Outline: as §1

[3] = A CellTox Green Cytotoxicity Assay to monitor cytotoxicity in HEK293 cells - 8 hour (AID 1224884); settings: CellTox Green fluorescence; series mostly up to 76.8 µM; further: nearly all actives have a fitted effect of over 35% in size; further: potency means the concentration at half of the fitted maximal effect
Outline: (§2)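 Seeding of HEK293 cells together with cytotoxicity dye preceded a 5 h incubation at 37 C/5% CO2. Test compounds in DMSO were then added and fluorescence monitored across 40 h.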

[4] = qHTS RealTime-Glo MT Cell Viability Assay in HepG2 cells - 16 hour (AID 1224885); settings: RealTime-Glo luminescence; series mostly up to 76.8 µM; further: nearly all actives have a fitted effect of over 50% in size; further: potency means the concentration at half of the fitted maximal effect
Outline: (§3)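 Tox21 10K library screened in qHTS format on HepG2 cells carrying RealTime-Glo reagents. Compounds were added after a 5 h preincubation, and the luminescent signal from continuous culture was measured repeatedly during 40 h treatment.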

[5] = qHTS RealTime-Glo MT Cell Viability Assay in HEK293 cells - 24 hour (AID 1224886); settings: RealTime-Glo luminescence; series mostly up to 76.8 µM; further: nearly all actives have a fitted effect of over 50% in size; further: potency means the concentration at half of the fitted maximal effect; on activity change, negative = cytotoxicity: top concentration of the series differs between compounds
Outline: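 Luminescence generated by NanoLuc from substrate produced by living HEK293 cells served as the viability signal. Each value reflects the reading at its stated time point during continuous 40 h compound exposure at 37 C.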

[6] = qHTS RealTime-Glo MT Cell Viability Assay in HEK293 cells - 8 hour (AID 1224887); settings: RealTime-Glo luminescence; series mostly up to 76.8 µM; further: nearly all actives have a fitted effect of over 50% in size; further: potency means the concentration at half of the fitted maximal effect; on activity change, negative = cytotoxicity: top concentration of the series differs between compounds
Outline: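 Tox21 screen in HEK293 using RealTime-Glo MT chemistry, with cells and reagent co-dispensed. Luminescence proportional to viable cell number was captured at intervals during 40 h compound exposure at 37 C.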

[7] = A CellTox Green Cytotoxicity Assay to monitor cytotoxicity in HEK293 cells - 16 hour (AID 1224888); settings: CellTox Green fluorescence; series mostly up to 76.8 µM; further: nearly all actives have a fitted effect of over 35% in size; further: potency means the concentration at half of the fitted maximal effect
Outline: as §2

[8] = qHTS RealTime-Glo MT Cell Viability Assay in HepG2 cells - 0 hour (AID 1224889); settings: RealTime-Glo luminescence; series mostly up to 76.8 µM; further: nearly all actives have a fitted effect of over 50% in size
Outline: as §3

[9] = A CellTox Green Cytotoxicity Assay to monitor cytotoxicity in HepG2 cells - 8 hour (AID 1224890); settings: CellTox Green fluorescence; series mostly up to 76.8 µM; further: nearly all actives have a fitted effect of over 45% in size; further: potency means the concentration at half of the fitted maximal effect
Outline: as §1

[10] = qHTS assay to identify small molecule antagonists of the estrogen receptor alpha (ER-alpha) signaling pathway using the BG1 cell line in the presence of 0.1 nM 17-beta-estradiol - cell viability counter screen (AID 1259241); settings: VM7Luc4E2 (BG1) viability, CellTiter-Fluor protease, 22 h, 0.1 nM estradiol agonist added; series mostly up to 92.4 µM; further: nearly all actives have a fitted effect of over 40% in size; further: potency means the concentration at half of the fitted maximal effect
Outline: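 VM7Luc4E2, 4,000 cells/well, phenol red-free medium + 10% charcoal-stripped FBS; 24 hr plating; cpd + 0.1 nM E2 final, 22 hr 37C/5% CO2; CellTiter-Fluor 30 min, fluorescence.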
On the % scale 0 is the no-effect control and ±100 the full control effect.

CN(C)CCN1CCOCC1
inactive: Potency [1] | Potency [2] | Potency [3] | Potency [4] | Potency [5] | Potency [6] | Potency [7] | Potency [8] | Potency [9] | Potency [10]

CCCCCCCCCCCCCC[n+]1ccccc1
inactive: Potency [1] | Potency [8]
active: Potency [2] 11 µM | Potency [3] 54.9 µM | Potency [4] 21.9 µM | Potency [5] 6.16 µM | Potency [6] 54.9 µM | Potency [7] 54.9 µM | Potency [9] 49 µM

CC(=O)Nc1ccc(O)cc1
inactive: Potency [1] | Potency [2] | Potency [3] | Potency [4] | Potency [5] | Potency [6] | Potency [7] | Potency [8] | Potency [9] | Potency [10]

C=CC/C=C/C/C=C/C/C=C/C
inactive: Potency [1] | Potency [2] | Potency [3] | Potency [4] | Potency [5] | Potency [6] | Potency [7] | Potency [8] | Potency [9] | Potency [10]

CCc1c(Br)c(Br)c(Br)c(Br)c1Br
inactive: Potency [1] | Potency [2] | Potency [3] | Potency [4] | Potency [5] | Potency [6] | Potency [7] | Potency [8] | Potency [9] | Potency [10]

CCN=c1cc2oc3cc(NCC)c(C)cc3c(-c3ccccc3C(=O)OCC)c-2cc1C
active: Potency [1] 6.89 µM and 6.17 µM | Potency [2] 21.8 µM | Potency [3] 10.9 µM and 9.77 µM | Potency [4] 43.5 µM and 24.5 µM | Potency [5] 2.45 µM and 1.74 µM | Potency [6] 17.3 µM and 17.4 µM | Potency [7] 10.9 µM and 11 µM | Potency [9] 21.8 µM and 6.92 µM | Potency [10] 8.6 µM and 10.9 µM
inactive: Potency [8]

CCOC(/C=C(\C)CCC=C(C)C)OCC
inactive: Potency [1] | Potency [2] | Potency [3] | Potency [4] | Potency [5] | Potency [6] | Potency [7] | Potency [8] | Potency [9] | Potency [10]

CCO[Si](C)(C)OCC
inactive: Potency [1] | Potency [2] | Potency [3] | Potency [4] | Potency [5] | Potency [6] | Potency [7] | Potency [8] | Potency [9] | Potency [10]

CSc1ccc2c(c1)N(CCC1CCCCN1C)c1ccccc1S2 (stereo not drawn)
active: Potency [2] 34.5 µM and 23.9 µM | Potency [3] 34.5 µM | Potency [4] 54.7 µM and 23.9 µM | Potency [5] 15.4 µM | Potency [6] 19.4 µM | Potency [7] 30.8 µM
inactive: Potency [1]

CCCCCCCC(OC)OC
inactive: Potency [1] | Potency [2] | Potency [3] | Potency [4] | Potency [5] | Potency [6] | Potency [7] | Potency [8] | Potency [9] | Potency [10]

CCCCCCCCC(C)=O
inactive: Potency [1] | Potency [2] | Potency [3] | Potency [4] | Potency [5] | Potency [6] | Potency [7] | Potency [8] | Potency [9] | Potency [10]

CCC1CCCCC1
inactive: Potency [1] | Potency [2] | Potency [3] | Potency [4] | Potency [5] | Potency [6] | Potency [7] | Potency [8] | Potency [9] | Potency [10]

C(=C/c1ccccc1)/c1ccccc1
inactive: Potency [1] | Potency [2] | Potency [3] | Potency [4] | Potency [5] | Potency [6] | Potency [7] | Potency [8] | Potency [9] | Potency [10]

CCCCCCCCCCCCCCCC
inactive: Potency [1] | Potency [2] | Potency [3] | Potency [4] | Potency [5] | Potency [6] | Potency [7] | Potency [8] | Potency [9] | Potency [10]

O=C(Nc1ccc(Cl)c(Cl)c1)c1cc(Cl)cc(Cl)c1O
active: Potency [2] 11 µM | Potency [5] 4.9 µM
inactive: Potency [1] | Potency [3] | Potency [4] | Potency [6] | Potency [7] | Potency [9]

CCCCCCCCCCCCCCCCCO
inactive: cytotoxicity [1] -1.06% [at 15.8 µM] | cytotoxicity increase [2] 6.48% [at 15.8 µM] | cytotoxicity increase [3] -22.7% [at 15.8 µM] | activity change, negative = cytotoxic [4] 1.76% [at 15.8 µM] | activity change, negative = cytotoxicity [5] 0.271% [at 15.8 µM] | activity change, negative = cytotoxicity [6] 2.17% [at 15.8 µM] | activity change, negative = cytotoxicity [8] -0.0873% [at 15.8 µM]

Oc1c(Br)cc(Br)c2cccnc12
inactive: Potency [1] | Potency [2] | Potency [3] | Potency [4] | Potency [5] | Potency [6] | Potency [7] | Potency [8] | Potency [9] | Potency [10]

CCCC(=O)OCC(COC(=O)CCC)OC(=O)CCC
inactive: Potency [1] | Potency [2] | Potency [3] | Potency [4] | Potency [5] | Potency [6] | Potency [7] | Potency [8] | Potency [9] | Potency [10]

[O]=[Zr]
inactive: Potency [1] | Potency [2] | Potency [3] | Potency [4] | Potency [5] | Potency [6] | Potency [7] | Potency [9] | Potency [10]

CCCC(C)CCC(C)=O (stereo not drawn)
inactive: Potency [1] | Potency [2] | Potency [3] | Potency [4] | Potency [5] | Potency [6] | Potency [7] | Potency [9] | Potency [10]

CC(C)(c1cc(Br)c(O)c(Br)c1)c1cc(Br)c(O)c(Br)c1
inactive: Potency [1] | Potency [2] | Potency [3] | Potency [4] | Potency [5] | Potency [6] | Potency [7] | Potency [8] | Potency [10]
